Assay results from the supplement of paper PMC3545927.
The other results are listed elsewhere or left out. The hit rate among all sequences tested is not known here.

Target: furin, P09958
Experiment: furin cleavage Z-score vs untreated control; higher = more cleavage, active = 3.5 or more, inactive = 1 or less, 8 variable residues between constant flanks
How it was run: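 The cleavage Z-score is the log read count relative to furin-free reactions, lowess-adjusted and scaled by median absolute deviation. Counts came from sequencing DNA released from bead-bound 8-mer peptide–cDNA fusions after digestion with purified furin for 7.5, 15 or 30 min.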
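Further: purified furin at 1:10 enzyme:substrate in 50 mM HEPES pH 7.5.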

Sequence of furin, P09958 (P09958 whole entry): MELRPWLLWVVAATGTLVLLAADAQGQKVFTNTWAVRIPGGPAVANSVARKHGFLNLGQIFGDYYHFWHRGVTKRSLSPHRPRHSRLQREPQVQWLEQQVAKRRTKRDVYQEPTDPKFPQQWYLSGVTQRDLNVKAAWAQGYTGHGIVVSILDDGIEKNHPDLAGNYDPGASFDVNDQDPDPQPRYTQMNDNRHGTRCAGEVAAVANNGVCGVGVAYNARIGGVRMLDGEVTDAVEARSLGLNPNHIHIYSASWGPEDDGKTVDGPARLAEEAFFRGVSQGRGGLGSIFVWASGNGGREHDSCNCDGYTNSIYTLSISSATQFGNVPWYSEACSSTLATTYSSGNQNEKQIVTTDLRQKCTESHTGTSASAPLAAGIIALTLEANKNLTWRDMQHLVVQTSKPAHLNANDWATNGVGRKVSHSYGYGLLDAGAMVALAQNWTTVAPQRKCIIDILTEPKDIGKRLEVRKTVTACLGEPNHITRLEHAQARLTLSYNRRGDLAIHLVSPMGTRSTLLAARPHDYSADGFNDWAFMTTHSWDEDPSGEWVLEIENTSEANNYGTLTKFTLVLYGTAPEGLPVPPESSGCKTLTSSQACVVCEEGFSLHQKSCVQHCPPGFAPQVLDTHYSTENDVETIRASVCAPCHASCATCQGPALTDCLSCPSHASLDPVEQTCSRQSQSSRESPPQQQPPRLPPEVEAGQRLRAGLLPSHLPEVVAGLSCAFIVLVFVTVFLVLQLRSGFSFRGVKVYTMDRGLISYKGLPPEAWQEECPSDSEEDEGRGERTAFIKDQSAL

Sequence | furin cleavage Z-score (7.5 min) | furin cleavage Z-score (15 min) | furin cleavage Z-score (30 min)
CASTPCSAHRAGNASASA [HC2573] | 0.385 (inactive) | 0.166 (inactive) | 1.63
CAVLKEVKAAAGNASASA [HC1404] | -0.975 (inactive) | 0.455 (inactive) | -0.678 (inactive)
CALEGRVRRAAGNASASA [FS-268] | 10.4 (active) | 10.8 (active) | 9.36 (active)
CAYLNRYKRAAGNASASA [FS-635] | 8.98 (active) | 9.12 (active) | 5.24 (active)
CAGMGRVRRAAGNASASA [FS-27] | 11.2 (active) | 10.9 (active) | 10 (active)
CAWLKRRKRAAGNASASA [FS-1181] | 11.7 (active) | 10.8 (active) | 7.39 (active)
CATIASPKGPAGNASASA [HC705] | -0.242 (inactive) | -0.653 (inactive) | -1.2 (inactive)
CACGKYLFNWAGNASASA [HC1631] | -0.792 (inactive) | -0.758 (inactive) | -0.511 (inactive)
CAPVENLETTAGNASASA [HC759] | 0.416 (inactive) | 0.844 (inactive) | 0.545 (inactive)
CAYDVVCCSMAGNASASA [HC2109] | 0.403 (inactive) | -1.03 (inactive) | -0.733 (inactive)
CAPEGRRKRTAGNASASA [FS-1042] | 7.2 (active) | 9.98 (active) | 7.54 (active)
CAPEGRTWAQAGNASASA [HC196] | 0.395 (inactive) | -0.56 (inactive) | -1.92 (inactive)
CAVDAETHVTAGNASASA [HC351] | -2.06 (inactive) | -2.12 (inactive) | -1.23 (inactive)
CARRKREVQMAGNASASA [FS-2779] | 6.69 (active) | 7.05 (active) | 7 (active)
CARRKREKTQAGNASASA [FS-3165] | 5.81 (active) | 8.48 (active) | 5.8 (active)
CARRKRLPEMAGNASASA [FS-1778] | 0.399 (inactive) | 0.463 (inactive) | -1.64 (inactive)
CALSKRSLRDAGNASASA [FS-1373] | 4 (active) | 8.19 (active) | 6.86 (active)
CARRVRSYGQAGNASASA [FS-2084] | 2.55 | 4.27 (active) | 5.55 (active)
CAVSKGWRLLAGNASASA [HC670] | 0.0516 (inactive) | -0.975 (inactive) | -0.799 (inactive)
CAWGENDTDVAGNASASA [HC425] | -1.56 (inactive) | -0.446 (inactive) | -2.12 (inactive)
CALDGVRLHRAGNASASA [HC1223] | -1.06 (inactive) | 0.461 (inactive) | -0.00108 (inactive)
CALVVTSTWVAGNASASA [HC2145] | -0.711 (inactive) | -0.969 (inactive) | -0.561 (inactive)
CAEVWTSTWVAGNASASA [HC2188] | 0.933 (inactive) | 0.313 (inactive) | 0.822 (inactive)
CATEPCSGSWAGNASASA [HC1852] | -0.934 (inactive) | -0.739 (inactive) | -1.88 (inactive)
CALRKRDVSVAGNASASA [FS-1676] | 4.02 (active) | 6.7 (active) | 7 (active)
CARPVRDDSVAGNASASA [FS-3029] | 0.58 (inactive) | -0.207 (inactive) | -0.229 (inactive)
CARRKRSIEEAGNASASA [FS-2230] | 9.81 (active) | 9.11 (active) | 9.55 (active)
CALKKRIKSVAGNASASA [FS-2123] | -0.488 (inactive) | -0.595 (inactive) | 0.647 (inactive)
CARRKRSPTQAGNASASA [FS-2069] | 11.3 (active) | 13.3 (active) | 8.55 (active)
CALSKRLGRSAGNASASA [FS-1644] | 9.63 (active) | 10.3 (active) | 7.46 (active)
